Reference: PubChem BioAssay (Tox21)
Records with an inconclusive call do not appear. A number with no mark means an inactive call. Active and inactive are the calls of the source. Unless noted, calls follow the shape of the dose curve; as a rule, active = well fitted cell-killing curve with a large enough effect in the repeat runs; inconclusive = weak or mixed curves, or effect the other way; inactive = no such curve, though single readings can be large or run the other way.
% is scaled to controls: 0 for no effect and ±100 for the full control effect.

Biological target: Peroxisome proliferator-activated receptor gamma (Homo sapiens) (UniProt P37231)
Sequence (P37231 whole entry, looked up): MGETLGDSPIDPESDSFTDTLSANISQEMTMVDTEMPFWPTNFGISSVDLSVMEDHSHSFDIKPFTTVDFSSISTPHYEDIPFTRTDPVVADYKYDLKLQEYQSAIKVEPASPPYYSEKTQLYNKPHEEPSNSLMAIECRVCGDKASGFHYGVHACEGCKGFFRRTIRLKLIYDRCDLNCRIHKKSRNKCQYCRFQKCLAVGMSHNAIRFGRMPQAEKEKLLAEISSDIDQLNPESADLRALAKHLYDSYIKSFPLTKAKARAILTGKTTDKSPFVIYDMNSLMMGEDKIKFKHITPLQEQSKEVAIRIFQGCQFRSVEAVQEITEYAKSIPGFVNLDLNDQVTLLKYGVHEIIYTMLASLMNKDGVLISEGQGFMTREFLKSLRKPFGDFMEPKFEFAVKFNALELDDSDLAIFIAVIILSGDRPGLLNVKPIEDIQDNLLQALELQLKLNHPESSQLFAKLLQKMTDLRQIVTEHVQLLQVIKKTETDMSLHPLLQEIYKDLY
Assay: qHTS assay to identify small molecule antagonists of the peroxisome proliferator-activated receptor gamma (PPARg) signaling pathway (AID 743191; calls by dose curve; also: nearly all actives have a fitted effect of over 30% in size; also: potency is read from the fitted curve at half-maximal effect)
Conditions: HEK293H PPARg-UAS-bla, beta-lactamase ratio, antagonist, 17 h; series mostly up to 62.6 µM; ratio activity, negative = inhibition: at the top concentration
Method in brief: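 GeneBLAzer PPARg UAS-bla HEK293H cells carrying a UAS-driven beta-lactamase reporter were plated at 3000 cells/well, preincubated 5 h at 37C, then given compound for 17 h at 37C; LiveBLAzer B/G FRET substrate was read after 1 h at room temperature.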
With `c1cnc2c(n1)CCCC2` the “ratio activity, negative = inhibition” value was 9.23%. In the case of `CC(=N\O)/C(C)=N/O`, the “ratio activity, negative = inhibition” value is reported as -2.59%. In the case of `CC(C)CCCCCOC(=O)CCCCC(=O)OCCCCCC(C)C`, the “ratio activity, negative = inhibition” value is reported as 16.5%. For `CO[C@H]1O[C@H](CO)[C@@H](O)[C@H](O)[C@H]1O`, the “ratio activity, negative = inhibition” value was 11.1%. In the case of `CCCCN(CCCC)CCCOC(=O)c1ccc(N)cc1`, the “ratio activity, negative = inhibition” value is reported as 1.17%. For `CC1=CC(=O)CC(C)(C)C1(O)/C=C/C(C)=C\C(=O)O` (configuration not stated), the “ratio activity, negative = inhibition” value was -2.23%. In the case of `Cc1ccc(Nc2nccc(N(C)c3ccc4c(C)n(C)nc4c3)n2)cc1S(N)(=O)=O`, the Potency is reported as 26.6 µM (active). In the case of `Cc1ccc(/C=N/n2c(-c3ccccc3)csc2=S)cc1`, the Potency is reported as 13.3 µM (active). With `Cc1cnc(C)c(C)n1` the “ratio activity, negative = inhibition” value was 1.6% [at 81.1 µM]. With `CC(C)(C)C(=O)O` the “ratio activity, negative = inhibition” value was -1.37% [at 81.1 µM]. With `CC(=O)[C@H]1CC[C@H]2[C@@H]3C[C@H](C)C4=CC(=O)CC[C@]4(C)[C@H]3[C@@H](O)C[C@]12C` the “ratio activity, negative = inhibition” value was 12.1%. For `C=CC(=C)CCCC(C)(C)OC(C)=O`, the “ratio activity, negative = inhibition” value was 2.69%. In the case of `Fc1c(F)c(F)c(Br)c(F)c1F`, the “ratio activity, negative = inhibition” value is reported as 15.1%. In the case of `C[Si]1(C)O[Si](C)(C)O[Si](C)(C)O1`, the “ratio activity, negative = inhibition” value is reported as -16.9%. For `Cc1oc(C)c(C(=O)Nc2ccccc2)c1C`, the Potency was 24.5 µM (active). In the case of `CCC(C)=O`, the “ratio activity, negative = inhibition” value is reported as 7.86%. With `CC1(C)C(=O)N(Br)C(=O)N1Cl` the “ratio activity, negative = inhibition” value was 0.0827%. For `CC1CC(O)CC(C)(C)C1` (configuration not stated), the “ratio activity, negative = inhibition” value was -1.45%. In the case of `CCCCCCCCSCCO`, the “ratio activity, negative = inhibition” value is reported as 9.67%.

Tested on: not listed separately
Assay: qHTS assay to identify small molecule antagonists of the peroxisome proliferator-activated receptor gamma (PPARg) signaling pathway - cell viability counter screen (AID 743194); also: nearly all actives have a fitted effect of over 55% in size
Conditions: PPARg-bla HEK293H viability, CellTiter-Glo luminescence, 17 h, co-treated with 50 nM rosiglitazone; series mostly up to 62.6 µM; activity change, negative = cytotoxicity: at the top concentration
Method in brief: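 PPARg-UAS-bla HEK293H cells were plated, rested 5 h at 37 C, then treated with compounds plus rosiglitazone (50 nM final) for 17 h at 37 C; viability was then read by CellTiter-Glo luminescence after 30 min at room temperature.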
For `NCC1CCCC(CN)C1` (configuration not stated), the “activity change, negative = cytotoxicity” value was -5.45%. With `O=C(C(=O)c1ccccc1)c1ccccc1` the “activity change, negative = cytotoxicity” value was -9.08%. For `C[N+](C)(C)CCOC(N)=O`, the “activity change, negative = cytotoxicity” value was -1.3%. With `c1cnc2c(n1)CCCC2` the “activity change, negative = cytotoxicity” value was 16%. In the case of `Nc1nccs1`, the “activity change, negative = cytotoxicity” value is reported as 11.2%. For `CCCCCCOC(=O)CCCCCCCC(=O)OCCCCCC`, the “activity change, negative = cytotoxicity” value was -7.93%. In the case of `COCCOC`, the “activity change, negative = cytotoxicity” value is reported as 17.7%. For `C/C=C(\C)C(=O)OCCC(C)CCC=C(C)C` (configuration not stated), the “activity change, negative = cytotoxicity” value was 1.25%. In the case of `CC(=N\O)/C(C)=N/O`, the “activity change, negative = cytotoxicity” value is reported as 14%. For `CC(C)CCCCCOC(=O)CCCCC(=O)OCCCCCC(C)C`, the “activity change, negative = cytotoxicity” value was 17.1%. With `CO[C@H]1O[C@H](CO)[C@@H](O)[C@H](O)[C@H]1O` the “activity change, negative = cytotoxicity” value was 11.3%. For `O=C(CCCCCCCCC#CI)Oc1ccccc1`, the “activity change, negative = cytotoxicity” value was -0.109%. With `CCCCN(CCCC)CCCOC(=O)c1ccc(N)cc1` the “activity change, negative = cytotoxicity” value was 0%. In the case of `CC1=CC(=O)CC(C)(C)C1(O)/C=C/C(C)=C\C(=O)O` (configuration not stated), the “activity change, negative = cytotoxicity” value is reported as -6.85%. With `CCCC(=O)O[C@]1(C(=O)COC(=O)CC)CC[C@H]2[C@@H]3CCC4=CC(=O)CC[C@]4(C)[C@H]3[C@@H](O)C[C@@]21C` the “activity change, negative = cytotoxicity” value was -14.9% [at 29.1 µM]. With `Cc1ccccc1N1C(=O)c2cc(S(N)(=O)=O)c(Cl)cc2NC1C` (configuration not stated) the “activity change, negative = cytotoxicity” value was 16.9%. In the case of `Cc1ccc(/C=N/n2c(-c3ccccc3)csc2=S)cc1`, the “activity change, negative = cytotoxicity” value is reported as -20.3%. With `Cc1cnc(C)c(C)n1` the “activity change, negative = cytotoxicity” value was 11.7% [at 81.1 µM]. In the case of `CC(C)(C)C(=O)O`, the “activity change, negative = cytotoxicity” value is reported as 11.6% [at 81.1 µM]. With `CCCCC(=O)O[C@]1(C(=O)CO)CC[C@H]2[C@@H]3CCC4=CC(=O)CC[C@]4(C)[C@H]3[C@@H](O)C[C@@]21C` the “activity change, negative = cytotoxicity” value was 0.94%. With `COC(=O)Nc1nc2ccc(C(=O)c3cccs3)cc2[nH]1` the “activity change, negative = cytotoxicity” value was -10.2%. In the case of `CC(C)c1nnc2ccc(-c3ocnc3-c3cc(F)ccc3F)cn12`, the “activity change, negative = cytotoxicity” value is reported as 9.26%. With `C[N+]1(C)CCC(=C(c2ccccc2)c2ccccc2)CC1` the “activity change, negative = cytotoxicity” value was -2.49%. In the case of `CC(=O)[C@H]1CC[C@H]2[C@@H]3C[C@H](C)C4=CC(=O)CC[C@]4(C)[C@H]3[C@@H](O)C[C@]12C`, the “activity change, negative = cytotoxicity” value is reported as -12.7%. For `C=CC(=C)CCCC(C)(C)OC(C)=O`, the “activity change, negative = cytotoxicity” value was 8.53%. With `Fc1c(F)c(F)c(Br)c(F)c1F` the “activity change, negative = cytotoxicity” value was 7.5%. With `Nc1nc(Cl)nc2c1ncn2[C@@H]1O[C@H](CO)[C@@H](O)[C@@H]1F` the “activity change, negative = cytotoxicity” value was -13.8%. In the case of `CCOC(=O)[C@@H](C)Oc1ccc(Oc2nc3ccc(Cl)cc3o2)cc1`, the “activity change, negative = cytotoxicity” value is reported as -2.52%. In the case of `CN(C)C(=O)Nc1ccc(Oc2ccc(Cl)cc2)cc1`, the “activity change, negative = cytotoxicity” value is reported as 3.33%. For `CCCCC(CC)CNCC(CC)CCCC` (configuration not stated), the “activity change, negative = cytotoxicity” value was 23.4%. In the case of `C[Si]1(C)O[Si](C)(C)O[Si](C)(C)O1`, the “activity change, negative = cytotoxicity” value is reported as -2.63%. In the case of `Cc1oc(C)c(C(=O)Nc2ccccc2)c1C`, the “activity change, negative = cytotoxicity” value is reported as -10.1%. In the case of `COCc1c(C(C)C)nc(C(C)C)c(/C=C/[C@@H](O)C[C@@H](O)CC(=O)O)c1-c1ccc(F)cc1`, the “activity change, negative = cytotoxicity” value is reported as -1.24%. For `CCC(C)=O`, the “activity change, negative = cytotoxicity” value was 12.3%. With `CC1(C)C(=O)N(Br)C(=O)N1Cl` the “activity change, negative = cytotoxicity” value was -6.37%. In the case of `CC1CC(O)CC(C)(C)C1` (configuration not stated), the “activity change, negative = cytotoxicity” value is reported as -9.61%. With `CC1C2CC(CC2C2CCCC(O)C2)C1(C)C` (configuration not stated) the “activity change, negative = cytotoxicity” value was -46.7%. For `CCCCCCCCSCCO`, the “activity change, negative = cytotoxicity” value was 2.4%.
